According to PubChem BioAssay AID1159580 (chemical genetic matrix, 2015):
Screen size: about 5,500 compounds; about 2,000 (36%) were called active. Inconclusive results (about 18%) are left out. Cut-off read from the data, not from the text of the source: active = normalized growth mostly below about 0.91 (no sharp cut-off); inconclusive = no clear call, values can overlap the other calls; inactive = mostly above about 0.92. Some of the results follow.

Assay: chemical genetic growth profiling, strain panel (AID 1159580);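 note: tested at 20 µM; growth read once vehicle control cultures reached saturation at 30 °C; 1 = growth at the plate median or of vehicle wells; lower values mean less growth of the strain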
Settings: S. cerevisiae deletion strains, growth OD

Measured: normalized growth

COc1ccc(-c2cc(=O)c3ccccc3o2)cc1OC
inactive: locus YAL013W, strain DEP1, active compounds read low 1.01 | locus YAL021C, strain ccr4, active compounds read low 0.942 | locus YBR021W, strain FUR4, active compounds read low 0.896 | locus YBR171W, strain sec66, active compounds read low 0.917 | locus YBR229C, strain ROT2, active compounds read low 1.04 | locus YCL029C, strain bik1, active compounds read low 0.974 | locus YCR088W, strain abp1, active compounds read low 0.929 | locus YDL005C, strain med2, active compounds read low 0.919 | locus YDL040C, strain nat1, active compounds read low 0.939 | locus YDL074C, strain BRE1, active compounds read low 0.981 | locus YDL101C, strain DUN1, active compounds read low 1.02 | locus YDL185W, strain tfp1, active compounds read low 1.03 | locus YDL192W, strain arf1, active compounds read low 0.989 | locus YDR001C, strain nth1, active compounds read low 0.93 | locus YDR101C, strain arx1, active compounds read low 0.95 | locus YDR150W, strain NUM1, active compounds read low 1.05 | locus YDR159W, strain sac3, active compounds read low 0.904 | locus YDR162C, strain NBP2, active compounds read low 1.01 | locus YDR195W, strain ref2 1.13 | locus YDR297W, strain sur2, active compounds read low 0.927 | locus YDR318W, strain mcm21, active compounds read low 0.999 | locus YDR334W, strain swr1, active compounds read low 0.922 | locus YDR335W, strain msn5, active compounds read low 0.925 | locus YDR388W, active compounds read low 1.01 | locus YDR502C, strain sam2, active compounds read low 0.925 | locus YEL061C, strain CIN8, active compounds read low 1.03 | locus YER015W, strain faa2, active compounds read low 0.932 | locus YER016W, strain bim1, active compounds read low 0.933 | locus YER110C, active compounds read low 1.04 | locus YER111C, strain swi4, active compounds read low 0.913 | locus YER155C, strain BEM2, active compounds read low 1.07 | locus YER167W, strain BCK2, active compounds read low 1.05 | locus YGL086W, strain mad1, active compounds read low 0.982 | locus YGL248W, strain PDE1, active compounds read low 0.97 | locus YGR135W, strain pre9, active compounds read low 0.955 | locus YGR252W, strain gcn5, active compounds read low 0.819 | locus YHR027C, strain rpn1, active compounds read low 0.93 | locus YHR030C, strain SLT2, active compounds read low 1.06 | locus YHR079C, strain IRE1 (second series), active compounds read low 1.03 | locus YHR094C, strain hxt1, active compounds read low 1.03 | locus YHR129C, strain ARP1, active compounds read low 1.03 | locus YHR200W, strain rpn10, active compounds read low 1.03 | locus YIL066C, strain RNR3, active compounds read low 1.01 | locus YIL073C, strain SPO22, active compounds read low 0.925 | locus YIL125W, strain kgd1, active compounds read low 0.976 | locus YIR030C, strain dcg1, active compounds read low 1.02 | locus YJL092W, strain hpr5, active compounds read low 0.923 | locus YJL095W, strain BCK1, active compounds read low 0.973 | locus YJL115W, strain asf1, active compounds read low 0.928 | locus YJL129C, strain trk1, active compounds read low 0.901 | locus YJL134W, strain LCB3, active compounds read low 1.05 | locus YJL154C, strain vps35, active compounds read low 0.938 | locus YJL168C, strain set2, active compounds read low 1.03 | locus YJL187C, strain SWE1 (second series), active compounds read low 0.982 | locus YJR043C, strain POL32, active compounds read low 0.979 | locus YJR075W, strain HOC1, active compounds read low 1.03 | locus YKL068W, active compounds read low 1.03 | locus YKL085W, strain MDH1 (second series), active compounds read low 1.03 | locus YKL085W, strain MDH1, active compounds read low 1.03 | locus YKL190W, strain CNB1, active compounds read low 1.03 | locus YKR001C, strain vps1, active compounds read low 0.96 | locus YKR026C, strain gcn3, active compounds read low 0.93 | locus YKR091W, strain srl3, active compounds read low 0.935 | locus YLL041C, strain sdh2, active compounds read low 0.941 | locus YLR027C, strain aat2, active compounds read low 0.926 | locus YLR039C, strain RIC1, active compounds read low 0.963 | locus YLR058C, strain SHM2, active compounds read low 1.01 | locus YLR102C, strain apc9, active compounds read low 1.03 | locus YLR262C, strain YPT6, active compounds read low 0.875 | locus YLR268W, strain sec22, active compounds read low 0.936 | locus YLR330W, strain CHS5, active compounds read low 1.04 | locus YLR342W, strain FKS1 (second series), active compounds read low 0.873 | locus YLR357W, strain rsc2, active compounds read low 0.948 | locus YLR371W, strain rom2, active compounds read low 1.04 | locus YLR384C, strain iki3, active compounds read low 0.935 | locus YLR418C, strain cdc73, active compounds read low 0.918 | locus YML016C, strain PPZ1, active compounds read low 1.05 | locus YML032C, strain rad52, active compounds read low 0.96 | locus YML124C, strain tub3, active compounds read low 1.04 | locus YMR078C, strain ctf18, active compounds read low 1.02 | locus YMR129W, active compounds read low 0.945 | locus YMR223W, strain ubp8, active compounds read low 0.99 | locus YMR231W, strain pep5, active compounds read low 0.946 | locus YMR307W, strain GAS1, active compounds read low 0.955 | locus YNL067W, strain RPL9B, active compounds read low 0.969 | locus YNL209W, strain ssb2, active compounds read low 0.936 | locus YNL233W, strain BNI4, active compounds read low 1.02 | locus YNL250W, strain rad50, active compounds read low 0.993 | locus YNL271C, strain bni1, active compounds read low 0.995 | locus YNL298W, strain CLA4, active compounds read low 0.934 | locus YNL307C, strain MCK1, active compounds read low 1.02 | locus YNL322C, strain KRE1 (second series), active compounds read low 0.953 | locus YNR052C, strain pop2, active compounds read low 0.918 | locus YOL006C, strain TOP1, active compounds read low 0.93 | locus YOL012C, strain htz1 1.9 | locus YOL147C, strain pex11, active compounds read low 1.03 | locus YOR061W, strain CKA2, active compounds read low 1.02 | locus YOR069W, strain VPS5, active compounds read low 1.02 | locus YOR080W, strain dia2, active compounds read low 0.928 | locus YOR136W, strain idh2, active compounds read low 1.02 | locus YOR144C, strain elg1, active compounds read low 0.994 | locus YOR265W, strain rbl2, active compounds read low 0.935 | locus YOR316C, strain cot1, active compounds read low 1.03 | locus YPR119W, strain clb2, active compounds read low 1.04 | locus YPR141C, strain kar3, active compounds read low 1.04 | locus YPR163C, strain tif3, active compounds read low 0.993 | locus YPR167C, strain met16, active compounds read low 1.02 | strain wtn01, active compounds read low 0.93
active: locus YAL026C, strain drs2, active compounds read low 0.838 | locus YAL030W, strain snc1, active compounds read low 0.91 | locus YBL061C, strain skt5, active compounds read low 0.898 | locus YBR009C, strain hhf1, active compounds read low 0.772 | locus YBR023C, strain chs3, active compounds read low 0.842 | locus YBR231C, strain swc5, active compounds read low 0.83 | locus YBR279W, strain paf1, active compounds read low 0.9 | locus YCL011C, strain gbp2, active compounds read low 0.824 | locus YCL016C, strain dcc1, active compounds read low 0.871 | locus YCL061C, strain MRC1, active compounds read low 0.904 | locus YCL069W, strain vba3, active compounds read low 0.921 | locus YDL035C, strain GPR1, active compounds read low 0.824 | locus YDR069C, strain doa4, active compounds read low 0.897 | locus YDR137W, strain rgp1, active compounds read low 0.681 | locus YDR392W, strain spt3, active compounds read low 0.41 | locus YEL003W, strain gim4, active compounds read low 0.9 | locus YEL037C, strain rad23, active compounds read low 0.872 | locus YEL061C, strain CIN8 (second series), active compounds read low 0.913 | locus YER155C, strain BEM2 (second series), active compounds read low 0.381 | locus YFR010W, strain ubp6, active compounds read low 0.889 | locus YGL078C, strain dbp3, active compounds read low 0.869 | locus YGL167C, strain pmr1, active compounds read low 0.878 | locus YGL173C, strain kem1, active compounds read low 0.897 | locus YGL227W, strain vid30, active compounds read low 0.912 | locus YGL240W, strain doc1, active compounds read low 0.772 | locus YGL253W, strain hxk2, active compounds read low 0.718 | locus YHR013C, strain ard1, active compounds read low 0.789 | locus YHR142W, strain chs7, active compounds read low 0.683 | locus YJL095W, strain BCK1 (second series), active compounds read low 0.823 | locus YJL164C, strain tpk1, active compounds read low 0.855 | locus YJL166W, strain qcr8, active compounds read low 0.824 | locus YJL187C, strain SWE1, active compounds read low 0.913 | locus YKL009W, strain mrt4, active compounds read low 0.801 | locus YKL160W, strain elf1, active compounds read low 0.862 | locus YLL001W, strain dnm1, active compounds read low 0.874 | locus YLL026W, active compounds read low 0.899 | locus YLR221C, strain rsa3, active compounds read low 0.872 | locus YLR258W, strain gsy2, active compounds read low 0.859 | locus YLR262C, strain YPT6 (second series), active compounds read low 0.728 | locus YLR320W, strain mms22, active compounds read low 0.597 | locus YLR342W, strain FKS1, active compounds read low 0.904 | locus YLR370C, strain arc18, active compounds read low 0.894 | locus YML120C, strain ndi1, active compounds read low 0.837 | locus YMR058W, strain fet3, active compounds read low 0.852 | locus YMR125W, strain sto1, active compounds read low 0.795 | locus YMR205C, strain PFK2, active compounds read low 0.768 | locus YNL071W, strain lat1, active compounds read low 0.665 | locus YNL248C, strain rpa49, active compounds read low 0.884 | locus YNR049C, strain mso1, active compounds read low 0.916 | locus YOR001W, strain rrp6, active compounds read low 0.864 | locus YOR070C, strain gyp1, active compounds read low 0.901 | locus YOR083W, strain WHI5, active compounds read low 0.862 | locus YOR106W, strain vam3, active compounds read low 0.806 | locus YOR184W, strain ser1, active compounds read low 0.802 | locus YOR270C, strain vph1, active compounds read low 0.539 | locus YOR290C, strain snf2, active compounds read low 0.734 | locus YPL051W, strain arl3, active compounds read low 0.854 | locus YPL078C, strain atp4, active compounds read low 0.825 | locus YPL106C, strain sse1, active compounds read low 0.788 | locus YPL240C, strain hsp82, active compounds read low 0.923
